Laboratory results from PubChem BioAssay (Tox21).
Results filed as inconclusive are left out. Where a call stands in place of a potency, no number is given. Values without a mark were called inactive. Active and inactive are the calls of the source. Calls come from the whole dose curve; as a rule, active = well fitted activation curve with a large enough effect in the repeat runs; inconclusive = weak or mixed curves; inactive = flat fitted curve, though single readings scatter.

experiment: Caspase-3/7 induction in HepG2 cells by small molecules, qHTS assay (AID 1346978); details: HepG2 caspase-3/7 activation, Caspase-Glo luminescence, 17 h; series mostly up to 92.4 µM; note: nearly all actives have a fitted effect of over 15% in size
Source text: National Center for Advancing Translational Sciences [NCATS] NIH Chemical Genomics Center [NCGC] U.S. Environmental Protection Agency [EPA] National Institutes of Environmental Health Sciences [NIEHS] National Toxicology Program [NTP] Assay overview: Apoptosis is a process of programmed cell death and plays a central role in the development of multicellular organisms. It is a highly regulated process and induces cell death by activating caspases, which are the members of cysteine aspartic acid-specific protease (caspase) family. Caspases involved in apoptosis are classified by their mechanism of action as initiator caspases (caspase-2, -8, -9 and -10) and executioner caspases (caspase-3, -6, and -7). Inhibition of apoptosis results in number of cancers, autoimmune diseases, inflammatory diseases and viral infection. To identify small molecule compounds that induce apoptosis, a homogeneous, luminescent Caspase-Glo 3/7 assay was used. Wild type HepG2 cells were used to screen Tox21 libraries for identifying caspase-3/7 activity inducers.
Assay Protocol Summary: HepG2 cells were dispensed at 2,000 per well in 5uL of culture medium into white solid bottom 1536-well plates (Corning Life Sciences, Corning, NY) using a Multidrop Combi (Thermo Scientific, Waltham, MA) dispenser. The assay plates were incubated at 37 C and 5% CO2 for 5hr, and then 23nL of compounds dissolved in DMSO and positive control were transferred using a Pintool station (Wako, San Diego, CA). The assay plates were incubated at 37C and 5% CO2 for 17hr. For caspase-3/7 activity read, 4uL of Caspase-Glo 3/7 reagent (Promega Corporation, Madison, WI) was added to each well of the assay plates using Flying Reagent Dispenser (FRD, Aurora Discovery, San Diego, CA) and incubated the assay plates at room temperature for 30min. The luminescence signal was quantified using a ViewLux plate reader (Perkin Elmer, Shelton, CT).

Compound	Potency	caspase activation
O=C(Nc1ccccc1)c1cc([N+](=O)[O-])ccc1Cl	inactive	
O=C(O)c1cc(C(=O)O)c(C(=O)O)cc1C(=O)O	inactive	
Nc1cccc2c(=O)[nH][nH]c(=O)c12	inactive	
O=c1[nH]nc(-c2ccc([N+](=O)[O-])o2)o1	inactive	
O=P(c1ccccc1)(c1ccccc1)c1ccccc1	inactive	
C=CCCC	inactive	
COC(=O)/C=C/C(C)=C\C=C\C(C)=C\C=C\C=C(C)\C=C\C=C(C)\C=C\C(=O)O	inactive	
CCOCCn1c(N2CCCN(C)CC2)nc2ccccc21	inactive	
O=S(=O)(O)c1cc(Cl)c(Cl)cc1Cl	inactive	
CCCCCCCCS	inactive	
CC(=O)c1cccnc1	inactive	
OCCOc1cccc(OCCO)c1	inactive	
CC(C)(C)NCC(O)COc1ccc(NC(=O)NC2CCCCC2)cc1 (stereo not given)	inactive	
CCCCCCCCCCCCSCCOCCO	inactive	
CCc1cnc(C(=O)O)c(C(=O)O)c1	inactive	
O=[N+]([O-])c1ccccc1CCO	inactive	
COc1cccc([C@H](O)C2CCN(CCc3ccc(F)cc3)CC2)c1OC	inactive	
Nc1nc(Cl)nc2c1ncn2[C@H]1C[C@H](O)[C@@H](CO)O1	inactive	
O=C(O)c1ccccc1[N+](=O)[O-]	inactive	
CC1(C)CC(=O)CC(C)(C)N1	inactive	

Compound	Potency	caspase activation
CCCCOc1ccc(N)cc1	inactive	
O=C1C=CCCC1	inactive	
CCCCCC1CCC(=O)O1 (stereo not given)	inactive	
O=C1c2ccccc2C(=O)c2c1ccc(O)c2O	inactive	
CC(C)(Cc1c[nH]c2ccccc12)NCC(O)COc1ccccc1C#N (stereo not given)	inactive	
COC=O		-1.76% [at 8.39 µM]
CC/C=C\CCO	inactive	
Nc1ccc(F)cc1F	inactive	
CC(C)=CCC/C(C)=C/C=N/O	inactive	
COc1ccc(/C=C/c2cc(OC)cc(=O)o2)cc1	inactive	
O=C(OCCCCCOC(=O)c1ccccc1)c1ccccc1	inactive	
CCCCCCCCCCCC(=O)OCC	inactive	
Cc1ccc(NC=O)c(C)c1	inactive	
NC(=O)c1ccccc1C(N)=O	inactive	
O=c1[nH][nH]c2ccccc12	inactive	
O=C(O)c1ccccc1-n1cc(C(=O)O)c(=O)c2cc(Nc3c(F)cc(F)cc3Cl)c(Cl)cc21	inactive	
CCCCC(CC)COCCC#N (stereo not given)	inactive	
C[C@H](N)C(=O)N[C@@H](C)C(=O)NC1[C@H]2CN(c3nc4c(cc3F)c(=O)c(C(=O)O)cn4-c3ccc(F)cc3F)C[C@@H]12 (stereo not given in full)	inactive	
O=C(O)CCc1nc2ccccc2[nH]1	inactive	
COc1ccc(/C(C)=C/C(=O)O)c(OC)c1	inactive	
